In PubChem BioAssay (EPA / NIEHS) one finds outcome and AC50 data, which are given here for six compounds.

Assay [1] has as its target human Retinoic Acid Receptor gamma (RARg), RARG (gene 5916) (UniProt P13631). Briefly: ATG_RARg_TRANS: Attagene TRANS-FACTORIAL HepG2 Assay for human Retinoic Acid Receptor gamma (RARg) (AID 2283009; active = hit-call score of the fitted dose curve at least 0.9, where 1 is the maximum). The gist of the method: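 HepG2, RARg-GAL4 TRANS system, 24 h exposure; reporter mRNA by RT-PCR + CE fluorescence; increase over DMSO.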
Assay [2] deals with human RAR-related Orphan Receptor gamma (RORg), RORC (gene 6097) (UniProt P51449). Briefly: ATG_RORg_TRANS: Attagene TRANS-FACTORIAL HepG2 Assay for human RAR-related Orphan Receptor gamma (RORg) (AID 2283011; active = hit-call score of the fitted dose curve at least 0.9, where 1 is the maximum). The procedure, abridged:
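Readout: reporter transcript induction (RT-PCR, fluorescent primer extension, capillary electrophoresis) after 24 h compound exposure of transiently transfected HepG2 cells carrying a RORg-Gal4 chimera and GAL4-UAS reporters; DMSO served as baseline, with increasing signal fitted.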

The target of assay [3] is Retinoic acid receptor RXR-alpha (Homo sapiens) (UniProt P19793). Briefly: ATG_RXRa_TRANS: Attagene TRANS-FACTORIAL HepG2 Assay for human Retinoid X Receptor alpha (RXRa) (AID 2283012; active = hit-call score of the fitted dose curve at least 0.9, where 1 is the maximum). The gist of the method:
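Cells (HepG2) carried transiently transfected GAL4-responsive reporter units. Following a 24 h chemical incubation, reporter mRNA induction was read via RT-PCR fragment analysis; DMSO served as negative control and baseline.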

The target of assay [4] is human Retinoid X Receptor beta (RXRb), RXRB (gene 6257) (UniProt P28702). Briefly: ATG_RXRb_TRANS: Attagene TRANS-FACTORIAL HepG2 Assay for human Retinoid X Receptor beta (RXRb) (AID 2283013; active = hit-call score of the fitted dose curve at least 0.9, where 1 is the maximum). The gist of the method: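 Multiplexed TRANS reporter assay in HepG2; 24 h dosing; reporter mRNA by RT-PCR/CE fluorescence; gain-of-signal relative to DMSO.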
Assay [5] has as its target human Thyroid Receptor alpha (THRa1), THRA (gene 7067) (UniProt P10827). The assay is described as follows: ATG_THRa1_TRANS: Attagene TRANS-FACTORIAL HepG2 Assay for human Thyroid Receptor alpha (THRa1) (AID 2283014; active = hit-call score of the fitted dose curve at least 0.9, where 1 is the maximum). The procedure, abridged: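 HepG2 cells transiently transfected with multiplexed GAL4-UAS reporter units for exogenous chimeric THRa1-Gal4; reporter mRNA measured 24 h after dosing by RT-PCR, 6-FAM labelling, HpaI digestion and capillary electrophoresis. Gain-of-signal fitted versus DMSO baseline.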

Read-out in assay [6]: E-selectin (Homo sapiens) (UniProt P16581)
Briefly: BSK_3C_Eselectin: BioMAP Diversity Plus: 3C Assay for Eselectin Biomarker Activity (AID 2283015).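 For outcome: cell surface E-selectin protein quantified by ELISA 24 h after dosing.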 As to conditions: primary human endothelial cells (HUVEC); actives raise or lower the signal. The gist of the method:
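Primary human umbilical vein endothelial cells (3C system) were dosed with chemical and cell-surface E-selectin measured by ELISA 24 h later. Bidirectional curve fitting used DMSO as negative control and baseline.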

Read-out in assay [7]: Interleukin-1 alpha (IL1a), IL1A (gene 3552)
Briefly: BSK_BE3C_IL1a: BioMAP Diversity Plus: BE3C Assay for Interleukin-1 alpha (IL1a) Biomarker Activity (AID 2283016). As to conditions: primary human bronchial epithelial cells; actives raise or lower the signal. The gist of the method:
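Cultures of primary human bronchial epithelial cells receive test chemical. After 24 h, IL-1a is quantified by ELISA, while parallel wells are fixed in TCA and SRB-stained for total protein. Changes in either direction are fitted relative to DMSO.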

Read-out in assay [8]: Monocyte Chemoattractant Protein-1 (MCP1), CCL2 (gene 6347)
Briefly: BSK_3C_MCP1: BioMAP Diversity Plus: 3C Assay for Monocyte Chemoattractant Protein-1 (MCP1) Biomarker Activity (AID 2283017). As to conditions: primary human endothelial cells (HUVEC); actives raise or lower the signal. The gist of the method:
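Primary human umbilical vein endothelial cells (3C system) were exposed to test chemical for 24 h, after which MCP-1 was quantified by ELISA. Activity was fitted bidirectionally against DMSO as negative control and baseline.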

Read-out in assay [9]: Human Leukocyte Antigen - DR isotype (HLADR), HLA-DRA (gene 3122)
Briefly: BSK_3C_HLADR: BioMAP Diversity Plus: 3C Assay for Human Leukocyte Antigen - DR isotype (HLADR) Biomarker Activity (AID 2283019). The following applies: primary human endothelial cells (HUVEC); actives raise or lower the signal. The gist of the method: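 Primary human umbilical vein endothelial cells (3C system) were dosed with compound and cell-surface HLA-DR was quantified by ELISA at 24 h. Activity was fitted bidirectionally against DMSO as negative control and baseline.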

Read-out in assay [10]: Interleukin-8 (IL8), CXCL8 (gene 3576)
Briefly: BSK_3C_IL8: BioMAP Diversity Plus: 3C Assay for Interleukin-8 (IL8) Biomarker Activity (AID 2283020). The following applies: primary human endothelial cells (HUVEC); actives raise or lower the signal. The procedure, abridged:
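Human vascular endothelial cells (umbilical vein) in the 3C system; IL-8 level detected by ELISA at 24 h post-dose, with DMSO as baseline.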

Read-out in assay [11]: Monokine induced gamma interferon (MIG), CXCL9 (gene 4283)
The assay is described as follows: BSK_3C_MIG: BioMAP Diversity Plus: 3C Assay for Monokine induced gamma interferon (MIG) Biomarker Activity (AID 2283021).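 For AC50: MIG protein level measured by immunoassay in the treated endothelial cultures.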 As to conditions: primary human endothelial cells (HUVEC); actives raise or lower the signal. The gist of the method: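 After 24 h of treatment, human umbilical vein endothelial cultures (3C system) had their MIG biomarker level determined by ELISA, with DMSO serving as negative control.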

Assay [12] concerns the target human Vitamin D Receptor (VDR), VDR (gene 7421) (UniProt P11473). The assay is described as follows: ATG_VDR_TRANS: Attagene TRANS-FACTORIAL HepG2 Assay for human Vitamin D Receptor (VDR) (AID 2283022; active = hit-call score of the fitted dose curve at least 0.9, where 1 is the maximum). The gist of the method: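 HepG2 cells were transiently transfected with multiple GAL4-UAS reporter units, so signal reflects exogenous chimeric receptor-Gal4 activity. After 24 h compound exposure, reporter mRNA was measured by RT-PCR, fluorescent labelling and capillary electrophoresis, fitted for gain of signal versus DMSO.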

Assay [13] in a line: BSK_3C_SRB: Viability Assessment in the BioMAP Diversity Plus: 3C Assay (AID 2283023).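 Note: fitted both ways against DMSO so a hit may be signal rise or drop.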 As to conditions: primary human endothelial cells (HUVEC). The gist of the method:
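Primary human umbilical vein endothelial cells in the 3C system were read 24 h after compound dosing. Total protein was stained with 0.1% sulforhodamine B after 10% TCA fixation and read at 560 nm, with bidirectional fitting against DMSO as baseline.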

Read-out in assay [14]: Matrix Metallopeptidase 1 (MMP1), MMP1 (gene 4312)
Briefly: BSK_BE3C_MMP1: BioMAP Diversity Plus: BE3C Assay for Matrix Metallopeptidase 1 (MMP1) Biomarker Activity (AID 2283024). The following applies: primary human bronchial epithelial cells; actives raise or lower the signal. The gist of the method: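 Dose cells, wait 24 h, run MMP1 ELISA; cells are human bronchial epithelial primaries. Both increases and decreases relative to DMSO counted.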

Assay [15] in a line: BSK_3C_Vis: BioMAP Diversity Plus: 3C Assay for Morphology Visualization (AID 2283025).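 For AC50: light microscopy image of cell morphology used as background control.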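 Note: fitted both ways so gain or loss versus DMSO counts.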 As to conditions: primary human endothelial cells (HUVEC). The procedure, abridged: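 Endothelial cells from human umbilical vein were treated with test chemicals for 24 h and inspected by light microscopy for changes in cell conformation.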
Read-out in assay [16]: Pselectin, SELP (gene 6403)
Briefly: BSK_4H_Pselectin: BioMAP Diversity Plus: 4H Assay for Pselectin Biomarker Activity (AID 2283026). The following applies: primary human endothelial cells (HUVEC); actives raise or lower the signal. The procedure, abridged:
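Human vascular endothelium from umbilical vein; P-selectin measured by ELISA at 24 h post-dose, with cytotoxicity checked by sulforhodamine B total-protein staining in parallel cultures (0.1% SRB after 10% TCA fixation, read at 560 nm).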

Assay [17] in a line: BSK_4H_SRB: Viability Assessment in the BioMAP Diversity Plus: 4H Assay (AID 2283027).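 For AC50: curves fitted both ways versus DMSO so AC50 may be loss or gain.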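 Note: cells exposed to compound for 24 h before staining.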 The following applies: primary human endothelial cells (HUVEC). The gist of the method: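 Absorbance at 560 nm of SRB-stained total protein served as the viability read-out in confluent primary human umbilical vein endothelium 24 h after chemical treatment. Curves were fitted bidirectionally against DMSO as negative control.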

Assay [18] in a line: BSK_BE3C_SRB: Viability Assessment in the BioMAP Diversity Plus: BE3C Assay (AID 2283028).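 For AC50: fitted both ways so AC50 may mark signal gain or loss versus DMSO.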 The following applies: primary human bronchial epithelial cells. The gist of the method:
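Human primary bronchial epithelial cells were exposed to test chemicals for 24 h. Total protein in parallel cultures was then measured by staining with 0.1% sulforhodamine B after 10% TCA fixation, with absorbance read at 560 nm. Activity was fitted bidirectionally against DMSO.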

Read-out in assay [19]: Thrombomodulin, THBD (gene 7056)
The assay is described as follows: BSK_3C_Thrombomodulin: BioMAP Diversity Plus: 3C Assay for Thrombomodulin Biomarker Activity (AID 2283029). As to conditions: primary human endothelial cells (HUVEC); actives raise or lower the signal. The gist of the method:
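Thrombomodulin ELISA, human primary HUVEC, 24 h post-dose; data fitted in both directions relative to DMSO.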

“And” between values parts separate entries of the source, which are not always exact repeats. Identical values can stand only once. Inconclusive results are not listed. Some structures have more than one record in an assay (separate samples or runs), and their calls can disagree. The source made the active and inactive calls. Rule for the calls, unless noted: active = hit-call score of the fitted dose curve at least 0.9, where 1 is the maximum; inactive = score below 0.9.

E-selectin (Homo sapiens), sequence (P16581 whole entry, looked up): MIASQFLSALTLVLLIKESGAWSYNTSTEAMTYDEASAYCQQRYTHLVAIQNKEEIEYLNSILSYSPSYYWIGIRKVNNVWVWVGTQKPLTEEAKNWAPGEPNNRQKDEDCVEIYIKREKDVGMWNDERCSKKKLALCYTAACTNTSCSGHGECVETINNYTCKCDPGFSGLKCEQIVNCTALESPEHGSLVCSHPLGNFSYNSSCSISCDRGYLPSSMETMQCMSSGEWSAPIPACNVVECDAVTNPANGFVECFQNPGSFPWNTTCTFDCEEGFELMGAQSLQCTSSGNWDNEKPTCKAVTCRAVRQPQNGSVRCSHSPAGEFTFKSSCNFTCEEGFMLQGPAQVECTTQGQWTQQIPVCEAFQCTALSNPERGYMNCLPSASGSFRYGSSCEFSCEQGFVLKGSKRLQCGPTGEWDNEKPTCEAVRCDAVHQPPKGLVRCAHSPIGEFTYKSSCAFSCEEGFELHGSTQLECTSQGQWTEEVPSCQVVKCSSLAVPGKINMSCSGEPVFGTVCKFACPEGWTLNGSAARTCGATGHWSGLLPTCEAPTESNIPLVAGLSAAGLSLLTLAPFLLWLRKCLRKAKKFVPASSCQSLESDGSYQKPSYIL
human Retinoid X Receptor beta (RXRb), RXRB (gene 6257), sequence (P28702 whole entry, looked up, the tested form may be a part): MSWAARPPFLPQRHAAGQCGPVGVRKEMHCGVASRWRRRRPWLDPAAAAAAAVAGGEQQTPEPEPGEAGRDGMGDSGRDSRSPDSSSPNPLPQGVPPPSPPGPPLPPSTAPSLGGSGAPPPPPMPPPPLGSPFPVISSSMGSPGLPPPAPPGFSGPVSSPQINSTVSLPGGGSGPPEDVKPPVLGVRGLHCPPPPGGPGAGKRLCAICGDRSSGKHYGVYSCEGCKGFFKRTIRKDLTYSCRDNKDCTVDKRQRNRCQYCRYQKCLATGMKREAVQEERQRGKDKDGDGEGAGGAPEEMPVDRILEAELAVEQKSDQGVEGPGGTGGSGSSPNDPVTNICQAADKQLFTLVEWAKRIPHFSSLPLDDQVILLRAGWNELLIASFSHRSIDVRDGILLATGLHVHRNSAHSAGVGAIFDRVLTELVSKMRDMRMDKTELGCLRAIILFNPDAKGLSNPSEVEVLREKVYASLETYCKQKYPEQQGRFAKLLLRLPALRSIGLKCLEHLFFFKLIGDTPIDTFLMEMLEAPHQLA
Retinoic acid receptor RXR-alpha (Homo sapiens), sequence (P19793 whole entry, looked up, the tested form may be a part): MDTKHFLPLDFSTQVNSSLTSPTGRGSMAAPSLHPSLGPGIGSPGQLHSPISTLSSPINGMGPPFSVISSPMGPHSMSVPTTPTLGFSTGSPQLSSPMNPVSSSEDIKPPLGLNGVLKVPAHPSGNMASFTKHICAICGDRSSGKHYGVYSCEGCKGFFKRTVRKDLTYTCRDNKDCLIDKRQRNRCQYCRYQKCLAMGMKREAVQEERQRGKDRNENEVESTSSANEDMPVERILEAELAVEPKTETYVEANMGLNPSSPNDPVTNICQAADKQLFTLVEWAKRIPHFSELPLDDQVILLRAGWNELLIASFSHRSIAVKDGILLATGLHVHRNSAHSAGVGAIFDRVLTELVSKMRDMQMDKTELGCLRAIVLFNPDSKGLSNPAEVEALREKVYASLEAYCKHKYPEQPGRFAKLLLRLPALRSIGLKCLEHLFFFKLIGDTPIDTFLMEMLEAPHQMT
human RAR-related Orphan Receptor gamma (RORg), RORC (gene 6097), sequence (P51449 whole entry, looked up, the tested form may be a part): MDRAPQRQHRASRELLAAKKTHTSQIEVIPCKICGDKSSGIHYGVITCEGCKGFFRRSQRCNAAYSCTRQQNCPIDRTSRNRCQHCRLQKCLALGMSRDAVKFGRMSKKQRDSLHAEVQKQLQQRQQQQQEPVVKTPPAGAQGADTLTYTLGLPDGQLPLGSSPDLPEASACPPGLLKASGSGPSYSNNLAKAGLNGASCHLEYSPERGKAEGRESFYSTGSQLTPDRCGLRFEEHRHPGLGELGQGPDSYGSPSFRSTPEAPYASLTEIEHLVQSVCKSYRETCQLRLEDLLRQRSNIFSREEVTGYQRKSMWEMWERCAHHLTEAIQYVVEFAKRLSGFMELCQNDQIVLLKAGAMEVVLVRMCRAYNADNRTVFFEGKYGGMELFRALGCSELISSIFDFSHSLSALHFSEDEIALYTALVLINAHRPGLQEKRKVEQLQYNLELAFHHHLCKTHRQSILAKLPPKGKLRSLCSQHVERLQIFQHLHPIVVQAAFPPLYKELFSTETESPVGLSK
human Vitamin D Receptor (VDR), VDR (gene 7421), sequence (P11473 whole entry, looked up, the tested form may be a part): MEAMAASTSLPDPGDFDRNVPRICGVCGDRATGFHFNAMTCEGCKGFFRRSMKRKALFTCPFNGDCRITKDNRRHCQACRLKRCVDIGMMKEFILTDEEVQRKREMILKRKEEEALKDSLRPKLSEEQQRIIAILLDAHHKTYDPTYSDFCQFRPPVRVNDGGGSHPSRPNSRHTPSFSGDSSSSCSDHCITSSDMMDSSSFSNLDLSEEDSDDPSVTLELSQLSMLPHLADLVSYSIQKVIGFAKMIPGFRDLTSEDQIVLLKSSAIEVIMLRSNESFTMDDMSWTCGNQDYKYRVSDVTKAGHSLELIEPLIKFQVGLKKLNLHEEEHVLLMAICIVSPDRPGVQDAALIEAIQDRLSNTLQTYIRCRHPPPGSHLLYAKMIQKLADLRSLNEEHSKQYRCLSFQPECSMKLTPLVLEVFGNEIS
human Retinoic Acid Receptor gamma (RARg), RARG (gene 5916), sequence (P13631 whole entry, looked up, the tested form may be a part): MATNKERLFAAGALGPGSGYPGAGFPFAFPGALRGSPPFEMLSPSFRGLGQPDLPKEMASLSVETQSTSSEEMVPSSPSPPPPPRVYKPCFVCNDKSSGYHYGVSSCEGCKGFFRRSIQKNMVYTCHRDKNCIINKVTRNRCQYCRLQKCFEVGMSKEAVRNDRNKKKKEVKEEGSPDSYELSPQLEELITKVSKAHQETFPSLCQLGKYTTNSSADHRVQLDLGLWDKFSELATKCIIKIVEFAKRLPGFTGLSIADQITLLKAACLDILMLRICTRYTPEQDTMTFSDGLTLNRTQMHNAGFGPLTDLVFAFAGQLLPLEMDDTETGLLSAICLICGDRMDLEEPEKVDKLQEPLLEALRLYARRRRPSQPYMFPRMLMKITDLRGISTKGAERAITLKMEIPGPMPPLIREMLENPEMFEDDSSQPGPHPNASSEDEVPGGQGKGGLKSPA
human Thyroid Receptor alpha (THRa1), THRA (gene 7067), sequence (P10827 whole entry, looked up, the tested form may be a part): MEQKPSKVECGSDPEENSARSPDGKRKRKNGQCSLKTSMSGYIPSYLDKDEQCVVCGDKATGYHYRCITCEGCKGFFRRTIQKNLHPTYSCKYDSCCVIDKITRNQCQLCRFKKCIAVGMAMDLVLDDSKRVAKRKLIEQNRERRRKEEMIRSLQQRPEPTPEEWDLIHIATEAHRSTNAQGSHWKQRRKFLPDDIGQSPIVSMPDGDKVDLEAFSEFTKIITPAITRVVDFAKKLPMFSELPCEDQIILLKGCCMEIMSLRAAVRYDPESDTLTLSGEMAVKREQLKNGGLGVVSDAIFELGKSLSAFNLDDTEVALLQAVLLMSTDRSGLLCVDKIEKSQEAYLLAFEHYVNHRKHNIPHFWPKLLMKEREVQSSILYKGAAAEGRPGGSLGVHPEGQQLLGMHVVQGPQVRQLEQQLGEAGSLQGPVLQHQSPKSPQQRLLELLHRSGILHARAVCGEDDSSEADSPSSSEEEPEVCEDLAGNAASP

Take `CON(C)C(=O)Nc1ccc(Cl)c(Cl)c1`: the outcome in assay [1], in [2], in [3], in assay [4], in [5] and in assay [6] was inactive. The result in [7], in [8], in [9], in [10], in assay [11] and in assay [12] was inactive. For the same compound, the result in assay [13], in assay [14], in assay [15], in assay [16], in assay [17] and in assay [18] was inactive. Also, the outcome in assay [19] was inactive. Also, in assay [5], the AC50 was 5.27 µM (active).

Take `OC(c1ccc(Cl)cc1)(c1cncnc1)c1ccccc1Cl` (centres undefined): the compound was classed as inactive in [1], in assay [2], in [3], in assay [4], in [5] and in assay [6]. The result in assay [7], in [8], in assay [10], in assay [11], in [12] and in assay [14] was inactive. The outcome in [17], in assay [18] and in assay [19] was inactive. Further, the AC50 in assay [9] was 10.8 µM (active); in [13] it was 26 µM (active); in assay [15], 9.8 µM (active); in [16], 23.9 µM (active).

On to `CCOP(=S)(OCC)SCn1c(=O)oc2cc(Cl)ccc21`, for which the outcome in assay [1], in assay [2], in assay [3], in [4], in [5] and in assay [6] was inactive. Further, the result in [7], in [8], in [9], in assay [10], in assay [11] and in [14] was inactive. The outcome in assay [17], in assay [18] and in assay [19] was inactive. Further, the concentration at half-maximal activity (AC50) in [13] was 30.2 µM (active); in assay [15] it was 39 µM (active); in [16], 29.6 µM (active).

In the case of `COC(=O)N(OC)c1ccccc1COc1ccn(-c2ccc(Cl)cc2)n1`, the result in assay [1], in [2], in assay [3], in [4], in [7] and in assay [11] was inactive. The outcome in assay [14] was inactive. Besides, the concentration at half-maximal activity (AC50) is 3.06 µM (active) in [5]; 5.33 µM (active) in [6]; 19 µM (active) in assay [8]; 7.6 µM (active) in assay [9]; 13.5 µM (active) in assay [10]; 20 µM (active) in [13]. Moreover, the half-maximal activity concentration (AC50) in assay [15] was 13.7 µM (active); in [16] it was 20 µM (active); in assay [17] it was 10.5 µM (active); in assay [18] it was 28.1 µM (active); in assay [19], 3.97 µM (active).

In the case of `Cc1ccc(-c2c(Cl)nc(C#N)n2S(=O)(=O)N(C)C)cc1`, the call in assay [1], in [2], in assay [3], in assay [5], in assay [7] and in assay [11] was inactive. The compound was classed as inactive in assay [12], in assay [14] and in assay [19]. For the same compound, the concentration at half-maximal activity (AC50) in [6] was 15.8 µM (active); in assay [8] it was 26.3 µM (active); in assay [9], 20 µM (active); in [10], 15.8 µM (active); in assay [13] it was 26.1 µM (active); in [15], 15.2 µM (active). The half-maximal activity concentration (AC50) is 17.7 µM (active) in assay [16], 25.5 µM (active) in assay [17] and 27.4 µM (active) in assay [18].

`CO/C=C(/C(=O)OC)c1ccccc1Oc1cc(Oc2ccccc2C#N)ncn1`: the compound was classed as inactive in assay [1], in assay [3], in assay [4], in [5], in assay [7] and in assay [11]. Moreover, the outcome in [12], in assay [14], in assay [15], in assay [16], in [17] and in assay [18] was inactive. Further, the result in assay [19] was inactive. For the same compound, the AC50 in [5] is 12.2 µM (active); in assay [8], 29 µM (active) [middle of 4 runs]; in assay [9], 19.6 µM (active) [middle of 4 runs]; in [11] it was 38.1 µM (active) and 33.2 µM (active) and 32.7 µM (active); in [13], 20 µM (active) [middle of 4 runs]; in assay [15], 39.6 µM (active) and 42 µM (active). Besides, the AC50 in assay [16] is 31.7 µM (active) and 21.1 µM (active); in assay [17], 26.7 µM (active) and 16.4 µM (active) and 24.2 µM (active).
